PINK1 expr mod: changes PINK1 expression. PINK1 immunofluorescence, high-content cytometry, 24 h. Potency, µM (top dose mostly 76.6 µM), for the others: at the highest dose activation (PINK1 increase), usual class: activators. 410,000 tested, 0.2% active. AID 624263; active means well fitted activation curve with a large enough effect; inconclusive means small, poorly fitted or top-dose-only effect; cell line not stated here; further: % of control where 0% means no effect; nearly all actives have a fitted effect of over 65% in size
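Decision-based qHTS: stable cells, 24 h exposure to five compound concentrations, CCCP as control. Fixed cells stained for PINK1 plus nuclear, mitochondrial and cell markers, cytometer read.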
VP16 counter: counter-screen for ROR gamma inhibitors: Gal4-VP16 reporter; Drosophila S2 Gal4-VP16 UAS-luciferase, luminescence, 20 h; Potency, µM (top dose mostly 53.6 µM), for inactives: top-dose activity, negative = inhibition, usual class: inhibitors; 310,000 tested, 3.5% active;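 further: Gal4-VP16 expression switched on by copper sulfate through the metallothionein promoter; on the % scale 0 is the no-effect control and ±100 the full control effect; nearly all actives have a fitted effect of over 50% in size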
RORg inh: inhibitors of mouse ROR gamma transcriptional activity | Drosophila S2 Gal4-RORgamma UAS-luciferase reporter, 20 h | Potency, µM (titrated, usually from 53.6 µM), inactives show at the highest dose activity change, negative = inhibition, most hits filed as inhibitors | 310,000 tested, 5.4% active; further: on the % scale 0 is the no-effect control and ±100 the full control effect; nearly all actives have a fitted effect of over 60% in size
Target sequence (P51450 whole entry, looked up, the tested form may be a part): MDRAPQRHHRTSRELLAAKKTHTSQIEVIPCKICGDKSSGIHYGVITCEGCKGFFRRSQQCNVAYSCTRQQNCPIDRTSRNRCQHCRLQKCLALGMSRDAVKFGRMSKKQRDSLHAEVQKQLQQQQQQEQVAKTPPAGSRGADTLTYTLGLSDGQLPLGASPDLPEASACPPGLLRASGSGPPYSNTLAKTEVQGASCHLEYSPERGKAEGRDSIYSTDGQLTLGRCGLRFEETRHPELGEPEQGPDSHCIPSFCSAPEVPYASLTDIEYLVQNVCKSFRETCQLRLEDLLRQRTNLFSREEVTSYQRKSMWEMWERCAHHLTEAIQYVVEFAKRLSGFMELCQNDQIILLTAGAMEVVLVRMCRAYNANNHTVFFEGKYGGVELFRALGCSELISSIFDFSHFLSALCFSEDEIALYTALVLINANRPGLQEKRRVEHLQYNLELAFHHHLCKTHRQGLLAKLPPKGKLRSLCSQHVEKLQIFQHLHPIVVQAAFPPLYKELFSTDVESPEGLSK
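Read-out: Photinus luciferase luminescence; inhibitors lower reporter signal. Insect Schneider cells with Gal4-ROR gamma fusion under metallothionein promoter, UAS reporter; 700 uM final copper sulfate induction, 20 hr, ambient temperature.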
Epigenetic derep: regulators of epigenetic silencing causing reporter derepression in mouse cells. Potency, µM (doses to about 53.9 µM), for inactives: at the top dose GFP activation, usual class: activators. AID 1865. 280,000 tested, 0.2% active. murine LDR cells, GFP reporter derepression, 30 h; further: % of control where 0% means no effect; nearly all actives have a fitted effect of over 60% in size
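Readout is the number of GFP-expressing murine LDR cells, counted by cytometry following washing. Cells were treated with compound for 30 h at 37 C; the stably integrated CMV-GFP locus is normally silent.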
ClpP mod: qHTS Assay for Activators of ClpP | purified B. subtilis ClpP, FRET peptide cleavage, 20 min | ATP-dependent Clp protease proteolytic subunit (Bacillus subtilis (strain 168)), P80244 | 340,000 tested, 1.9% active | Potency, µM (highest dose often 57.5 µM), for inactives: at the top dose activity change, negative = active; active means well fitted falling curve with a large enough effect; inconclusive means small, poorly fitted or top-dose-only effect; inactive means no such curve, though single readings can be large or run the other way; further: the source files actives as falling curves though it sought activators and does not explain the sign; nearly all actives have a fitted effect of over 65% in size
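ClpP 10 microg/mL final, pH 8 Tris/KCl buffer with BSA, glycerol, Tween-20; compound pinned in; FRET-FV substrate; RT 20 min; Ex320/Em430; ΔFRET vs ADEP 5.8 microM, DMSO, no enzyme.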
Sfp PPTase inh: Sfp phosphopantetheinyl transferase inhibition; Potency, µM, for the others: largest response in the series, negative = inhibition, actives largely listed as inhibitors; 310,000 tested, 3.5% active; AID 1490; Q9F4F7; Biochemical Sfp PPTase activity, qHTS;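 further: the enzyme is Sfp with the accession as filed and its product quenches rhodamine fluorescence; 0% = enzyme reaction without inhibitor and -100% = no enzyme wells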
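Reaction rates are the 30-min fluorescence difference (ex 525, em 598 nm) in wells containing 15 nM Sfp, 5 uM rhodamine-CoA and 12.5 uM BHQ-2-YbbR at pH 7.6 with 10 mM MgCl2.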
An asterisk follows results filed as active; ? = inconclusive; · = not tested or not shown; ! = a repeat was not active; [ ] = remark or other dose. Most compounds without a hit are left out; they make up all but 8.1% or so of the library. Unless noted, the call rests on the fitted dose curve; in most records, active means well fitted curve in the direction sought with a large enough effect; inconclusive means small, poorly fitted or top-dose-only effect, or another doubt; inactive means no such curve, though single readings can be large; an effect the other way counts as inactive or inconclusive. Potency means the concentration at half of the fitted maximal effect.

SMILES	PINK1 expr mod	VP16 counter	RORg inh	Epigenetic derep	ClpP mod	Sfp PPTase inh
O=C(Nc1nnc2n1CCS2)c1ccc(F)cc1F	1%	·	·	5%	-6%	·
CCC(=O)N1c2ccccc2CC1C(=O)NCCc1cc(OC)c(OC)c(OC)c1 (stereo not drawn)	0%	·	·	7%	0%	·
COc1ccc(Cl)cc1N(C)C(=O)Cc1noc2ccc(C)cc12	-1%	·	·	0%	-1%	·
COc1cc(NC(=O)c2cc([N+](=O)[O-])ccc2NC(=O)CNCc2ccccn2)cc(OC)c1	5%	?	-89%	·	1%	-14%
Cc1oc(-c2ccc(-c3ccccc3)cc2)nc1CN(CCO)C(C)C	1%	?	7.9µM*	·	·	-3%
COc1ccc(-c2[nH]c(-c3ccccc3)nc2SCC(=O)Nc2ccc3c(c2)OCO3)cc1	0%	·	·	14%	?	·
CCc1ccccc1NC(=O)Cn1c(=O)ccc2cc(S(=O)(=O)N3CCC(C)CC3)ccc21	-3%	·	·	4%	-4%	·
Cc1nnc(NC(=O)CSC2CCCCC2)s1	2%	-20%	22µM*	0%	-1%	-2%
CC(C)(C)Cc1c(-c2cccc(Cl)c2)nc2ccc(Br)cn12	?	·	·	·	-8%	·
CCc1cc2c(cc3c(=O)n(CC(=O)NC4CCC(C)CC4)nc(CC)n32)s1 (stereo not drawn)	1%	·	·	0%	1%	·
CCNc1ccc(Br)cc(C(=O)/C=C/c2ccc(Cl)cc2)c1=O	12%	?	-35%	15%	0%	40µM*
Cc1ccc(NC(=O)CSc2nc3ccccc3c3nc(CCc4c(C)n[nH]c4C)nn23)c(C)c1	1%	·	·	-1%	-5%	·
COc1cc2c(C(=O)NCc3ccc(C)o3)cn(CC(C)C)c(=O)c2cc1OC	3%	7%	28%	-1%	-26%	45µM*
S=C(Nc1ccccn1)NC1CCCC1	3%	-8%	-27%	1%	0%	45µM*
C/C(=N\NC(=S)NCc1ccccc1)c1ccc2ccccc2c1	2%	4.5µM*	2.5µM*	-1%	-4%	-14%
Cc1ccc(-c2nc3nc(C)cc(N4CCN(c5cc(Cl)ccc5C)CC4)n3n2)cc1	1%	·	·	1%	-3%	·
CCc1ccc(NCc2nc3ccccc3c(=O)[nH]2)cc1	-3%	?	?	1%	-3%	4%
COc1ccc(C(=O)N2CCN(C)C(=O)[C@@H]2C)cc1OC1CCN(C(C)=O)CC1	0%	2%	-4%	·	32µM*	24%
O=C(CSCc1nc2ccccc2[nH]1)N1CCN(c2cccc(Cl)c2)CC1	5%[38.3 µM]	?	11µM*	1%	-2%	0%
CCCSc1nc2sc3c(c2c(=O)n1-c1ccccc1)CCC(C)C3 (stereo not drawn)	2%	·	·	-3%	-12%	·
Cc1nn(C)c(Sc2ccccc2N)c1[N+](=O)[O-]	1%	-16%[10 µM]	?	-1%	0%	3.5µM*
Cc1cc(NC(c2ccc(Cl)cc2)c2ccc3cccnc3c2O)no1 (stereo not drawn)	0%	2µM*	0.79µM*	-7%	-2%	6%
Nc1c(-c2ccccc2)n[nH]c1-c1ccccc1	-5%[38.3 µM]	-3%	21%	1%	28µM*	9%

Screening data from PubChem BioAssay.
